Screening results (PubChem)
In the library only some 2.7% were active in any assay of this set; here they are far more common.
NRP1-CendR mod: modulators of CendR peptide binding to NRP-1, primary screen, biochemical, fluorescence polarization, uHTS | 360,000 tested, 0.85% active | inhibition, % at 25 µM | Neuropilin-1 (Homo sapiens), O14786 | FAM-RPARPAR peptide binding to NRP-1;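 active = inhibition or corrected inhibition above about 18%, plus a signal ratio from 0.5 to 1.5, limit read from the data, passing the limit was not always enough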
Target sequence (O14786 whole entry, looked up): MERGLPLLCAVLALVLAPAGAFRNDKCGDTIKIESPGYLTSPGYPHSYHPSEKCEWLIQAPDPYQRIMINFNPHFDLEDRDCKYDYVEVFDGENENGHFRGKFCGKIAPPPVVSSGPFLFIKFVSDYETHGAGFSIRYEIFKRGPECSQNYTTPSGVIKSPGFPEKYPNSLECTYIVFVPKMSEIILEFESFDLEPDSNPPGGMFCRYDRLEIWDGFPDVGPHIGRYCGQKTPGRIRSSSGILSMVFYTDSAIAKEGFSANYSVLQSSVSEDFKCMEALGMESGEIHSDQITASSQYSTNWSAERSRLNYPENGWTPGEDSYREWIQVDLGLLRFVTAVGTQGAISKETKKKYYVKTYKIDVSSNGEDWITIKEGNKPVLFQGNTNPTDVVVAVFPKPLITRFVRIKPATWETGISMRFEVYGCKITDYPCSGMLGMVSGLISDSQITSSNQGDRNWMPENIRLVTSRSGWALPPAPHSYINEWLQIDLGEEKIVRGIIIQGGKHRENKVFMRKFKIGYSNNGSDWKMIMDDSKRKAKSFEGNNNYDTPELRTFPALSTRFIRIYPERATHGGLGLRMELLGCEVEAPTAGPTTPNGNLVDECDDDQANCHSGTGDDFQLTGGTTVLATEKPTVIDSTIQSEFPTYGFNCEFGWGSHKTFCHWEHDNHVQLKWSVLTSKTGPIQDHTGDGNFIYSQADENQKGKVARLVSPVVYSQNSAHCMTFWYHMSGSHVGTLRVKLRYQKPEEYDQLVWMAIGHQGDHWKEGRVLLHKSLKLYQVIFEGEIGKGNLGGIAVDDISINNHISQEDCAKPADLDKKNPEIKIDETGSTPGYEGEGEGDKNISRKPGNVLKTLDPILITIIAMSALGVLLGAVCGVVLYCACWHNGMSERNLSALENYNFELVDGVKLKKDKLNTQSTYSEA
ATG4B inhibitor: ATG4B protease inhibitors, primary screen, biochemical, fluorescence, uHTS | Cysteine protease ATG4B (Homo sapiens), Q9Y4P1 | 340,000 tested, 0.51% active | ATG4B cleavage of LC3-PLA2, NBD-HPC fluorescence, 1 h | AID 504462, 2011 | inhibition, % at 8.33 µM; in the data active = inhibition above about 40%
MPTP inh: mitochondrial permeability transition pore inhibitors, primary screen, biochemical, isolated mouse mitochondria, absorbance. Ca2+ swelling absorbance, 30 min. inhibition, % at 10 µM. 360,000 tested, 1.4% active. AID 602449, 2012;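 active = inhibition of 50% or more, scaled per plate between neutral and stimulator controls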;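 note: 0% = DMSO wells given calcium and 100% = 1 mM EGTA wells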
SKN-1 inh: suppressors of acrylamide-induced Pgst-4::GFP reporter in worms, primary screen, SKN-1 inhibitor project, whole organism, uHTS, GFP/RFP fluorescence ratio, strain VP596; C. elegans VP596 Pgst-4::GFP/RFP ratio, 24 h; inhibition, % at 21.8 µM; 360,000 tested, 0.49% active;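 active = interference check ratio from 0.5 to 1.5 plus GFP to RFP signal ratio inhibition reaching or exceeding a fixed threshold, cut at about 30% in these data, passing the limit was not always enough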
CFTR F508del cor: F508del CFTR correction, initial screen, CFBE line, single point; 350,000 tested, 0.36% active; CFBE cells, YFP halide quenching; stimulated with forskolin plus potentiator P3; % fluorescence drop versus neutral controls; activity (quench increase), % at 7.58 µM; AID 720511, 2013;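 active = mean added fluorescence quench of at least 8% versus neutral control, with both replicates also reaching 8%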;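 note: cells transiently co-express mutant CFTR-F508del with the halide-sensitive YFP; corrector assay measuring rescue of mutant channel to the surface after 24 h compound exposure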
ATG4B confirm: ATG4B protease inhibitors, retest, confirmation, biochemical, fluorescence, single concentration; shares compounds with ATG4B inhibitor; ATG4B protease fluorescent substrate cleavage assay; inhibition, % at 8.33 µM; 320 tested, 92% active; in the data active = inhibition above about 39%
PLA2 ctr: PLA2 enzyme inhibition, counter-screen for ATG4B inhibitor project, biochemical, single concentration, uHTS hits; shares compounds with ATG4B inhibitor; AID 588402, 2011; 1,600 tested, 66% active; inhibition, % at 8.33 µM; purified PLA2, NBD-C6-HPC fluorescence, 45 min; in the data active = inhibition above about 50%
Starred values were filed as active, the others as inactive; . = no result shown.

SMILES	NRP1-CendR mod	ATG4B inhibitor	MPTP inh	SKN-1 inh	CFTR F508del cor	PLA2 ctr	others
N#Cc1c(NC(=O)c2ccccc2)sc2c1CCC2	0	1	0	19	.	.
O=C1Nc2ccc(Cl)cc2C12Nc1ccccc1-c1nnc(SCc3ccccc3F)nc1O2 (stereo not given)	-4	50*	11	14	.	63*
C/C(N)=C(/C#N)C(=O)CSc1nc2ccccc2c(=O)n1-c1ccccc1C	0	-2	3	-3	-4	.
Cc1nn(-c2ccccc2)cc1C(c1c(N)[nH]c(=S)[nH]c1=O)c1c(N)[nH]c(=S)[nH]c1=O	-43	46*	1	-4	-3	-22
COc1ccc(S(=O)(=O)Nc2ccc(N3CCOCC3)cc2)cc1	9	-5	0	1	0	.
O=C(CN1C(=O)c2ccccc2S1(=O)=O)NCCSCc1c(F)cccc1Cl	24*	-1	-3	14	-4	.
Cc1c(Cl)c([N+](=O)[O-])nn1Cc1ccc(C(=O)N/N=C\c2cccc(Br)c2)o1	-4	58*	-1	-9	.	68*
CCCC#Cc1ccc([C@H]2[C@@H](CO)N3C(=O)CN(C(=O)Nc4ccc(F)cc4)C[C@@H]23)cc1	.	.	.	.	2	.
Oc1ccccc1-c1cc(-c2ccccc2Cl)[nH]n1	-8	56*	7	6	1	68*
CCO[C@H]1OC(C(=O)NCc2nc3ccccc3[nH]2)=C[C@@H](c2coc3ccccc3c2=O)[C@@H]1CCCO	.	.	.	.	0	.
COc1ccc(C(=O)Cn2nnc(-c3ccccc3F)n2)cc1	7	0	2	4	1	.
O=[N+]([O-])c1ccccc1-c1cc(-c2cc(Cl)ccc2O)n[nH]1	3	88*	20	8	.	85*
COc1ccc(C#Cc2ccc3c(c2)[C@H]2[C@H](CCN2S(=O)(=O)c2ccc(OC)cc2)[C@@H](CO)N3C)cc1	.	.	.	.	0	.
CCCC(=O)Nc1ccc2c(c1)C(=O)N(C)C[C@@H](OC)[C@@H](C)CN(C(=O)CC1CC1)[C@H](C)CO2	.	.	.	.	2	.
Cc1cccc(CNc2ncnc3ccc(-c4ccccc4Cl)cc23)c1	7	51*	2	3	-3	52*
Fc1ccc2c(c1)C(c1ccc(N3CCOCC3)cc1)=NNC(c1cccs1)=N2	4	65*	5	9	.	70*
CCOC(=O)C1=NN(C(=O)c2ccccc2)C(O)(c2ccc(C)cc2)C1 (stereo not given)	-3	-4	2	3	-3	.
CN(C)c1ccc(-c2nnn(Cc3ccccc3Br)n2)cc1	6	41*	0	0	2	39	ATG4B confirm=66*
COc1ccc(C2C(C(C)=O)=C(C)N=c3s/c(=C\c4cc(C)n(C)c4C)c(=O)n32)c(OC)c1 (stereo not given)	125	56*	6	39*	.	73*
COC(=O)c1ccc(CSc2nc3c(c(=O)n2-c2ccc(F)cc2)SCC3)o1	9	48*	2	2	.	50
CCC(=O)N1C[C@@H](C)[C@H](OC)CN(C)C(=O)c2ccc(NC(=O)c3ccccc3)cc2OC[C@H]1C	.	.	.	.	0	.
Nc1nn(-c2ccccc2)c(N)c1N=Nc1ccc2c(c1)OCO2	10	41*	-8	10	.	40	ATG4B confirm=76*
COc1ccc(-c2c(C#N)sc(C(N)=O)c2-c2ccc(OC)cc2)cc1	-10	82*	9	-6	3	85*
CC(SCc1ccccc1)C(=O)Nc1ccc(F)cc1 (stereo not given)	9	-39	1	9	0	.
O=C(/C=C/c1ccc(Cl)cc1)NCCSc1ccccc1	0	8	45	14	.	.
SMILES	NRP1-CendR mod	ATG4B inhibitor	MPTP inh	SKN-1 inh	CFTR F508del cor	PLA2 ctr	others
COc1ccccc1-c1cc(C(F)(F)F)nc(N2CCCCC2)n1	-2	3	5	3	.	.
CC(C)n1c(=O)c2ccccc2n1Cc1cn(Cc2ccccc2)nn1	9	.	0	-15	5	.
O=C(O)C(Cc1ccccc1)N1C(=O)/C(=C/C=C/c2ccco2)SC1=S (stereo not given)	-179	69*	2	31	0	59*
CC(C)c1ccc2nc3sc(C(=O)N4CCc5ccccc5C4)c(N)c3cc2c1	-74	52*	2	13	.	48	ATG4B confirm=54*
CC(C)c1ccc(NC2CCCN(C(=O)c3ccsc3)C2)cc1 (stereo not given)	-10	77*	2	13	1	78*
C[C@@H]1CCCCO[C@@H](CN(C)C(=O)Cc2ccccc2)[C@@H](C)CN([C@@H](C)CO)C(=O)c2cc(NC(=O)CCCN(C)C)ccc2O1	.	.	.	.	0	.
CO[C@@H](CN(C)C(=O)C1CCOCC1)[C@H](C)CN(C(=O)Nc1ccc(F)cc1)[C@H](C)CO	.	.	.	.	-2	.
O=c1c2ccccc2nc(SCc2nnc(-c3ccccc3)o2)n1-c1ccccc1	7	72*	1	-4	0	73*
Cc1cc(N2CCCC2=O)ccc1S(=O)(=O)N1CCOCC1	5	0	1	7	-1	.
CC(=O)NCc1nnc2c3ccccc3c(-c3ccccc3)nn12	-4	-2	-1	-9	.	.
COc1ccccc1NC(=O)CNC(c1ccccc1)c1ccccc1	1	2	1	14	0	.
CC1CCCCC1NC(=O)COC(=O)c1c2c(nc3ccccc13)/C(=C/c1ccco1)CC2 (stereo not given)	-42	53*	5	7	0	45	ATG4B confirm=75*
Cc1cccc2nc(-c3cccnc3)c(NCCC(C)C)n12	0	40*	3	10	1	51*
CCCN(CC1CC1)C(=O)CSc1ncnc2sc(C)c(C)c12	7	53*	-2	0	.	56*
O=C(Nc1ccccc1-c1ccccc1)c1ccc(Cl)c([N+](=O)[O-])c1	16	41*	4	3	.	36
N#Cc1ccc(Nc2nc(-c3ccccc3)cs2)cc1	6	.	5	27	4	.
C[C@@H]1CN([C@H](C)CO)C(=O)Cc2cc(NC(=O)C3CCCCC3)ccc2O[C@@H]1CN(C)S(=O)(=O)c1ccc(Cl)cc1	.	.	.	.	-2	.
O=C(Nc1ccccc1)N1CCCC(c2nc(-c3ccc(F)cc3)no2)C1 (stereo not given)	10	-11	-2	-7	.	.
